# Measurements taken from ChEMBL document CHEMBL4513146, “CO-ADD screening of Karazin Kharkiv National University (Ukraine) compounds”.
# Results with a measured potency or affinity are listed apart.
# Assays:
# Klebsiella pneumoniae = settings: Concentration 32 ug.mL-1;; ASSAY_TEST Inhibition of Bacterial Growth; detection method Absorption (OD600); MEDIA CAMHB; plate type 384well; NBS; CORNING #3640; time 18 hr
# Candida albicans = settings: Concentration 32 ug.mL-1; ASSAY_TEST Inhibition of Fungal Growth; detection method Absorption (OD530)
# Cryptococcus neoformans = settings: Concentration 32 ug.mL-1; ASSAY_TEST Inhibition of Fungal Growth; detection method Resazurin; Absorption (OD600-OD570); plate type 384well; NBS; CORNING #3640
structure (smiles),measurement,setting,value
COC(=O)c1ccccc1NC(=O)Cn1nc2c(Oc3ccccc3)nccn2c1=O,Inhibition,Klebsiella pneumoniae,8.23%
same,Inhibition,Candida albicans,7%
same,Inhibition,Cryptococcus neoformans,-9.79%
CC(C)c1nnc2c(SCC(=O)Nc3cccc(Cl)c3)nc3ccccc3n12,Inhibition,Klebsiella pneumoniae,10.95%
same,Inhibition,Candida albicans,2.12%
same,Inhibition,Cryptococcus neoformans,-14.08%
COc1ccc(-c2cc3c4nn(CC(=O)NCc5ccccc5Cl)c(=O)n4ccn3n2)cc1,Inhibition,Klebsiella pneumoniae,14.7%
same,Inhibition,Candida albicans,1.1%
same,Inhibition,Cryptococcus neoformans,-29.87%
Cc1nc(-c2ccccn2)cc2nn(CC(=O)Nc3ccccc3C(F)(F)F)c(=O)n12,Inhibition,Klebsiella pneumoniae,3.31%
same,Inhibition,Candida albicans,0.65%
same,Inhibition,Cryptococcus neoformans,-8.99%
COc1ccc(N(Cc2cccc(F)c2)S(=O)(=O)c2ccc3nncn3c2)cc1,Inhibition,Klebsiella pneumoniae,25.01%
same,Inhibition,Candida albicans,3.57%
same,Inhibition,Cryptococcus neoformans,-1.54%
O=S(=O)(c1ccc2nncn2c1)N(Cc1ccc(F)cc1)c1ccc(F)c(F)c1,Inhibition,Klebsiella pneumoniae,5.64%
same,Inhibition,Candida albicans,2.31%
same,Inhibition,Cryptococcus neoformans,-6.65%
COc1ccc(CNC(=O)CCc2nnc3c(N4CCCCC4)nc4ccccc4n23)cc1OC,Inhibition,Klebsiella pneumoniae,15.18%
same,Inhibition,Candida albicans,6.91%
same,Inhibition,Cryptococcus neoformans,-22.66%
Cc1cccc(N(CC(=O)OC(C)(C)C)S(=O)(=O)c2cccn3c(C)nnc23)c1,Inhibition,Klebsiella pneumoniae,8.25%
same,Inhibition,Candida albicans,2.37%
same,Inhibition,Cryptococcus neoformans,-7.45%
Cc1ccc(-c2cc3c4nn(CC(=O)Nc5ccc6c(c5)OCCO6)c(=O)n4ccn3n2)cc1C,Inhibition,Klebsiella pneumoniae,12.57%
same,Inhibition,Candida albicans,1.55%
same,Inhibition,Cryptococcus neoformans,-15.09%
COc1ccc(-c2cc3c4nnc(SCC(=O)NCc5cccc(OC)c5OC)n4ccn3n2)cc1,Inhibition,Klebsiella pneumoniae,6.86%
same,Inhibition,Candida albicans,0.88%
same,Inhibition,Cryptococcus neoformans,-15.85%
Cc1ccc(CNC(=O)CSc2nnc3c4cc(-c5ccc(F)cc5)nn4ccn23)cc1,Inhibition,Klebsiella pneumoniae,11.62%
same,Inhibition,Candida albicans,2.7%
same,Inhibition,Cryptococcus neoformans,-29.65%
O=c1c2nnc(-c3cccc([N+](=O)[O-])c3)n2ccn1-c1ccc(F)cc1,Inhibition,Klebsiella pneumoniae,11.79%
same,Inhibition,Candida albicans,5.6%
same,Inhibition,Cryptococcus neoformans,-10.38%
